aSyn 5UTR act – Activators via SNCA 5'UTR binding, MLPCN; activity score, % (tested at 7.5 µM), hits read low; alpha-synuclein 5'UTR reporter, activators screen; actives 7.1% (n = 300,000); in the data active means activity score below about -60%
* = called active by the depositor. A selection follows.

SMILES	aSyn 5UTR act
O=C(N/N=C/c1ccc(Cl)cc1)c1ccc2c(c1)OCO2	-396*
O=C(Nc1nc(-c2ccccc2)cs1)c1ccccc1F	-135*
Cc1c(/C=C/C(=O)c2ccc(O)cc2)cnn1C	-146*
COc1ccc(NC(=O)Cn2nnc(-c3ccccc3NC(=O)c3ccco3)n2)cc1	-117*
Cc1cccc(-c2nc3cc(NC(=O)C4CCCO4)ccc3o2)c1 (stereo unspecified)	72
Cc1ccccc1/C(N)=N/OC(=O)/C=C/c1ccccc1	-178*
Cc1cccc(-n2c(=S)[nH]c3c(oc4ccccc43)c2=O)c1	-88*
CC(=O)NCCc1nc2cc(NC(=O)c3ccccc3Cl)ccc2n1C	-62*
O=C1c2ccccc2C(=O)c2cc(NC(=O)C3CC3)ccc21	-161*
O=Cc1cc2ccccc2nc1SCc1ccc(Cl)c(Cl)c1	109
C=CCSc1nnc(-c2cc3c(s2)-c2ccccc2CC3)o1	-104*
O=C(Nc1ccccc1)NN(C(=O)CCl)c1ccccc1	-125*
O=C(N/N=C/C1CCCCC1)c1ccccn1	-116*
Cc1cccc(NC(=O)c2cc3c(s2)-c2c(C)cccc2OC3)n1	-144*
CCOc1ccc(NC(=O)C(c2ccccn2)N(C(=O)CCl)c2ccc(OC)cc2)cc1 (stereo unspecified)	-161*
CCOC(=O)C1CCN(c2c(Nc3ccc4c(c3)OCCO4)c(=O)c2=O)CC1	-78*
CCCn1c(NCc2cccc(OC)c2O)nc2ccccc21	-82*
COc1cccc(NC(=O)c2cc3cccc(OC)c3o/c2=N\O)c1	-81*
COc1ccc(/C=N/Nc2nccnc2Cl)c(OC)c1	-111*
Cc1cc(C)nc(NC(=O)/C=C/c2cccs2)c1	-155*
Cc1cc(C)c2nc(NNC(=O)c3ccc(S(=O)(=O)N4CC(C)CC(C)C4)cc3)sc2c1 (stereo unspecified)	72
Cc1ccc2oc(=O)c(/C=C(\O)c3cccs3)nc2c1	-148*
O=C(c1cc2cc(F)ccc2[nH]1)N1CCc2ccccc21	-177*
CCCCC(=O)NC(c1ccc(C(C)C)cc1)c1ccc2cccnc2c1O (stereo unspecified)	112
Cc1ccsc1/C=N/NC(=O)c1cc(-c2ccncc2)nc2ccccc12	67
SMILES	aSyn 5UTR act
N#C/C(=C1/CCCCCN1)c1nc2ccccc2[nH]1	-127*
Cc1ccc(C(=O)N(CCN2CCCCC2)CC2CCCN(C3CCCC3)C2)s1 (stereo unspecified)	-77*
COc1ccc(/C=N/Nc2nncc3ccccc23)cc1	67
CC(/C=N/NC(=O)c1ccncc1)=C\c1ccc(C(C)C)cc1	-146*
O=C(Nc1ccc(CSc2ccccc2)cc1)c1ccco1	-125*
OCCN=c1cc(-c2ccccc2)oc2ccc(Cl)cc12	-199*
COc1ccc2c(=O)c(-c3ccc(OC)c(OC)c3)coc2c1	-97*
COc1ccc(-c2cc3c(=O)n(CC(=O)NCc4ccc(F)cc4)ncn3n2)cc1	-75*
Cc1ccc(OCc2nc(-c3ccccc3)no2)cc1	-122*
c1ccc(-c2nnc(-c3ccccn3)nc2NC2CCCCC2)cc1	101
CCOC(=O)c1cnn(-c2cc(Oc3ccccc3)ncn2)c1N	-101*
Cc1sc2c(c1C)C(=O)NC(c1cccc(O)c1)N2 (stereo unspecified)	-233*
Clc1ccc(-c2ccc(CNCC3CCCO3)o2)cc1 (stereo unspecified)	-67*
C/C(=N\NC(=O)c1ccccc1Cl)c1ccccn1	82
CCn1c(SC(C)C)nnc1-c1cc(-c2ccccc2)sc1N	-171*
COc1ccc2c(=O)c3ccccc3oc2c1	-147*
O=C(Nc1ccc(Cn2cccn2)cc1)c1ccc(COc2ccccc2Br)cc1	-107*
Cc1cc(C)cc(NS(=O)(=O)c2ccc(-c3cnc(C4CC4)o3)cc2)c1	93
COc1ccc(-c2nsc3c(N4CCCCC4)ncnc23)cc1	85
O=C1c2ccccc2C(=O)C1c1ccnc2ccccc12	89
CCCCn1c(/C=N/Nc2nc3ccccc3[nH]2)nc2ccccc21	-433*
CCn1c(SCc2nc3ccccc3s2)nnc1-c1cccs1	-160*
CCOC(=O)N1CC=C2C(C#N)=C(N)C(C#N)(C#N)[C@H](c3ccccc3OCC)[C@H]2C1	-90*
Cc1ccc(NC(=O)C(C)OC(=O)c2n[nH]c3ccccc23)cc1 (stereo unspecified)	-71*
Cc1ccccc1C(=O)O/N=C(\N)Cc1cccs1	-131*
SMILES	aSyn 5UTR act
COc1ccc(-c2nc3nc(C)cc(C)n3n2)cc1	-135*
CC(=O)N1CCN(c2ccc(NC(=O)c3cccc(Cl)c3)cc2)CC1	-122*
COc1ccc(Nc2nc3ccccc3n2C)cc1	-101*
COc1ccc2c(=O)c3c(=O)n(-c4ccccc4)c(-c4ccco4)nc3oc2c1	-96*
O=C(/C=C/c1ccc(OCCCF)cc1)N1CCOCC1	-70*
Cc1cc(C(=O)N(C)C)sc1-c1ccccc1	-132*
C/C(=N\N=c1/sc2ccccc2n1C)c1ccc(N2CCOCC2)cc1	-132*
O=C(/C=C/c1ccc2c(c1)OCO2)Nc1ccc(Cl)cn1	-110*
Fc1ccc(OCc2cc(-c3ccccc3)no2)cc1	-149*
Cc1ccc(-c2ccc3c(c2)S(=O)(=O)c2ccccc2C3=O)cc1	-156*
CCCCN=C1NN=C(c2ccc(C)c(C)c2)CS1	-162*
Cc1ccc(C2C=NN(c3ccccc3)C2=O)cc1 (stereo unspecified)	-64*
COc1cc2c(cc1NC(=O)C(C)OC(=O)C1CC(=O)N(Cc3ccco3)C1)oc1ccccc12 (stereo unspecified)	-127*
COc1ccc(N/C=C2\CCc3ccccc3C2=O)cc1	94
CCOC(=O)CCn1nc(-c2ccc(Cl)cc2)cc1N	-129*
C/C(=N\Nc1cccc2cccnc12)c1ccc(C)cc1	-170*
CCOc1ccccc1C(=O)N[C@H](C(=O)Nc1nc2c(s1)CCCC2)C(C)C	-87*
CCC1CCCCN1CCCNC(=O)Cn1c2ccccc2c2nc(=O)cc(C)n21 (stereo unspecified)	-139*
CCOC(=O)c1c(SCC(=O)Nc2nccs2)nc(C)c(C)c1C	-68*
CC(=O)Nc1nc(C)c(-c2nc3ccc([N+](=O)[O-])cc3[nH]2)s1	-81*
Cc1ccc(C(=O)c2oc3ccc(Cl)cc3c2NC(=O)CN2CCN(C)CC2)cc1	-108*
COc1ccc(C(=O)COC(=O)c2cc(=O)[nH]c3ccccc23)c(OC)c1	-131*
c1ccc2nc(-c3ccc4c(c3)OCO4)ccc2c1	-81*
O=C(O)c1cccc(NC2=Nc3cccc4cccc2c34)c1	-114*
CCOc1ccc(NC(=O)C(C)Oc2ccccc2C(=O)Nc2ccc(C)c(Cl)c2)cc1 (stereo unspecified)	-126*
SMILES	aSyn 5UTR act
CCN(C(=O)C1=COCCO1)c1nc2c(C)cccc2s1	-84*
Oc1c(/C=N/Nc2cccc3cccnc23)ccc2ccccc12	-164*
COc1ccc(OCc2cccc(C(=O)NN)c2)cc1	67
O=C(O)c1cnn(-c2nc(-c3ccc(Br)cc3)cs2)c1C(F)(F)F	-96*
Cc1cc(NC(=O)c2cc(-c3ccc(O)cc3)on2)no1	-62*
Cc1occc1C(=O)O/N=C(\N)c1ccc(Cl)cc1	-71*
Cc1cccc(NC(=O)c2sc3nc(-c4ccccc4)cn3c2C)n1	-124*
O=C(NNS(=O)(=O)c1ccccc1[N+](=O)[O-])c1cccc([N+](=O)[O-])c1	-69*
COc1ccc2cc(C(=O)c3ccccc3)c(=O)oc2c1	-151*
O=C(N/N=C/c1ccccc1Cl)c1[nH]c2ccc(Br)cc2c1-c1ccccc1	71
CCC(=O)n1nc(-c2ccco2)nc1SCc1ccccc1	-74*

Compound activity: PubChem, Broad Institute
